Most compounds without a hit are left out; they make up all but 12% or so of the library.
Marburg entry inh = blocks Marburg virus binding to or entry into cells; Marburg virus pseudotyped entry inhibition, cell reporter; Potency, µM (series often up to 37.8 µM), without a hit: at the highest dose activity change, negative = inhibition, most hits filed as inhibitors; 300,000 tested, 1.8% active; AID 540276; calls by dose curve; tested in HEK293 cells; further: potency means the concentration at half of the fitted maximal effect; on the % scale 0 is the no-effect control and ±100 the full control effect
Lassa entry inh = inhibitors of Lassa virus binding or cell entry. 300,000 tested, 1.2% active. Lassa virus pseudotype entry inhibition, cell reporter. Potency, µM (doses to about 37.9 µM), for the others: at the highest dose activity change, negative = inhibition, most hits filed as inhibitors. AID 540256; calls by dose curve; tested in HEK293 cells; further: potency means the concentration at half of the fitted maximal effect; on the % scale 0 is the no-effect control and ±100 the full control effect; nearly all actives have a fitted effect of over 50% in size
Shiga inhibitor = Shiga toxin inhibition. Vero cells, Shiga toxin protein synthesis inhibition reporter. inhibition, % at 38.7 µM. 290,000 tested, 9.2% active. AID 2315; in the data active means inhibition mostly above about 28%, no sharp cut-off; inactive means mostly below about 43%; further: 0% is about no effect
Cycloheximide cs = counter-screen for Shiga toxin inhibitors: cycloheximide protein synthesis inhibition. cell reporter, cycloheximide protein synthesis inhibition counterscreen. max response, %. 300,000 tested, 12% active; in the data active means max response mostly above about 13%, no sharp cut-off; inactive means mostly below about 14%; further: read at 38.3 µM for the half of the compounds with a filed dose; 0% is about no effect
Active calls of the source: *; ? = inconclusive; · = no result shown; + = active, no number; [ ] = another dose, or the depositor's remark.

SMILES	Marburg entry inh	Lassa entry inh	Shiga inhibitor	Cycloheximide cs
CC(=O)Nc1cccc(N(C)S(C)(=O)=O)c1	28%	2%	-2	-4
O=C(N/N=C/c1cccs1)c1cccc(NC(=O)c2ccc(Cl)cc2)c1	4%	?	13	29*
Cc1cc(NC(=O)NC2CCCN2S(=O)(=O)c2ccc(Cl)cc2)no1 (stereo not drawn)	-10%	5%	38	-3
O=S1(=O)N[C@H](Cc2ccccc2)COc2cc(F)ccc21	·	3%[46.1 µM]	·	·
CN(C(=O)COC(=O)c1ccc2c(c1)OCO2)c1c(N)n(Cc2ccccc2)c(=O)[nH]c1=O	15%	-3%	·	·
CN(C)S(=O)(=O)c1cccc(NC(=O)CSc2ncnc3ccccc23)c1	?	?	3	11
Cc1ccc(CCSc2ccc(F)cc2)cn1	4%[46.1 µM]	15%	64*	15*
CN(C)c1ccc(N=Cc2nc(-c3ccccc3)oc2OC(=O)c2cccc(Cl)c2)cc1	?	-29%	71*	68*
COC1=CC2C(=O)C(C(c3ccccc3)C2C)C1(O)c1cccc(OC)c1 (stereo not drawn)	15%[14.2 µM]	·	·	·
Cc1c(C(=O)N2CCN(c3ccccc3)CC2)oc2c(F)cccc12	?	22%	45	32*
S=C(c1ccc(-c2ccccc2Cl)o1)N1CCCCC1	-2%	?	62*	48*
Cc1ccc(NCc2ccc(O)c3ncccc23)cc1C	?	?	54*	36*
CN(C)C(=O)COc1ccc(Oc2ccccc2)cc1	·	·	41*	31*
c1ccc(Nc2nc(N3CCCCC3)nc(N3CCCCC3)n2)cc1	?	-26%	-19	-2
C=CCn1c(=O)c2ccccc2n2c(SCC(=O)NCC)nnc12	·	·	-6	-6
COc1ccc(CNC(=O)Cc2ccc(NC(=O)C3=C(C)OCCS3)cc2)cc1	·	·	56*	19*
CC(=O)Nc1ccc(C(=O)N2CCCc3ccccc32)cc1	29%	-1%	14	-1
N#Cc1ccc2c(c1)C[C@]1(CCCCN3C(=O)c4ccccc4C3=O)Oc3c(c(=O)oc4ccc(F)cc34)[C@@H]2O1	-26%[14.2 µM]	·	·	·
COc1ccc(Br)cc1/C=C/C(=O)Nc1ccc(C)cc1	?	?	30	-3
COc1ccccc1/C=C/C=C(\C#N)C(=O)NC(C)c1ccccc1 (stereo not drawn)	?	-29%	-2	11*
S=C(NCCc1ccc(Cl)cc1)Nc1ccc(Cl)cc1Cl	?	?	15	13*
CC(=O)c1ccc(NC(=O)CCNC(=O)c2ccccc2Cl)cc1	-9%[46.1 µM]	15%	-8	-2
Cc1ccc(NC(=O)NC2CCCCCCC2)cc1	·	·	71*	40*
CC1=C(C)/C(=N/OC(=O)c2cccc([N+](=O)[O-])c2)C=CC1=O	?	-18%	90*	56*
Cc1ccc(-c2nnc(SCC(=O)N/N=C/c3ccccc3C(=O)O)n2-c2ccc(C)cc2)cc1	·	·	8	-1
SMILES	Marburg entry inh	Lassa entry inh	Shiga inhibitor	Cycloheximide cs
Fc1ccc(-n2nnc(-c3cccnc3)n2)cc1	·	·	70*	42*
CCN=C1S/C(=C\c2ccc(-c3cccc(C(=O)O)c3)o2)C(=O)N1CC	-22%	2%	+	83*
COc1ccc(CC(=O)Nc2cccc(-c3nnc(-c4ccc(C)cc4)o3)c2)cc1OC	9.2µM*	?	44	25*
Cc1ccc2c(COC(=O)c3n[nH]c4ccccc34)cc(=O)oc2c1	1%	2%	78*	32*
COc1cccc2cc(C(=O)Nc3cccc(C)n3)c(=O)oc12	?	?	66*	77*
Brc1c(-c2ccc3c(c2)OCO3)nc2ncccn12	1%[46.1 µM]	12%[46.1 µM]	33*	20*
Cc1ccc(S(=O)(=O)Nc2cccc(-c3cn4ccsc4n3)c2)cc1	?	4.5µM*	-4	9.6*
CC(C)(C)c1cc(CCC(=O)NNC(=O)c2ccco2)cc(C(C)(C)C)c1O	8.9µM*	1%	6	-1
Cc1ccc(-c2csc(N3CCC[C@@H]3C(=O)NCCn3c(-c4ccncc4)nc4ccccc43)n2)cc1	·	·	-3	1
Cc1cccc(NCc2ccc(N(C)C)cc2)n1	?	3%[46.1 µM]	91*	45*
CC(=O)Nc1ccc(S(=O)(=O)Nc2nc3ccc(C)cc3s2)cc1	5%	9%	-7	-4
CC(=O)c1cccc(Nc2nc(-c3ccccc3)cs2)c1	?	?	107*	33*
Cc1ccc2c(c1)c1cccc3c1n2CCN3CCC(N)=O	0%	?	190*	34*
Cc1nc(Nc2ccccc2)sc1-c1ccccc1	?	?	88*	35*
Cc1cc(-c2ccccc2C(=O)O)on1	23%[46.1 µM]	-1%	-8	-1
CCC(C(=O)N1CCN(Cc2ccc3c(c2)OCO3)CC1)n1c(=O)[nH]c2ccccc2c1=O (stereo not drawn)	-1%[46.1 µM]	8%[46.1 µM]	12	3
CCN(C(=O)C1CCN(c2nc(-c3ccc(OC)cc3)no2)CC1)c1ccccc1	·	·	-1	-2
O=C(N/N=C/c1cc(Cl)ccc1O)c1ccccc1Br	·	·	27*	40*
O=C(CCCCCNC(=O)N1CCn2c1nc1ccccc12)N[C@@H](Cc1ccccc1)C(=O)O	·	·	20	-1
CC(NC(=O)C1CCN(S(=O)(=O)c2cnc[nH]2)CC1)c1ccccc1 (stereo not drawn)	-1%	22%	-10	-5
NS(=O)(=O)c1ccc(N=NN2CCCCC2)cc1	-19%[46.1 µM]	0%	56*	52*
CCCCNC(=S)N1CCn2cccc2C1c1ccc(F)cc1 (stereo not drawn)	6.3µM*	13µM*	-6	10
CC(=O)c1ccc(NC(=O)Nc2ccccc2)cc1	?	8.2µM*	79*	38*
COc1cccc2cc(-c3nnc(-c4ccccc4)o3)c(=O)oc12	?	-25%[46.1 µM]	87*	39*
Cc1c2cnn(CC(=O)NC3CCCC3)c(=O)c2c(C)n1Cc1ccccc1	·	·	77*	29*
SMILES	Marburg entry inh	Lassa entry inh	Shiga inhibitor	Cycloheximide cs
CC(C)(C)c1ccc(-c2ncccc2O)cc1	-1%[46.1 µM]	?	69*	32*
Clc1ccc(COn2c(-c3ccc(Cl)cc3)nc3ccccc32)cc1	?	-43%	-5	-1
CCOC(=O)N1CCN(Cc2nc3cc(NC(=O)c4cccs4)ccc3n2CC)CC1	·	·	7	25*
CCc1ccc2c(COC(=O)C3CC(=O)N(CCc4ccccc4)C3)cc(=O)oc2c1 (stereo not drawn)	-28%	14%	·	·
CSC(=NC#N)N1CCN(c2ccc(Cl)cc2)CC1	13%	18%	47*	28*
COc1ccc(CNC(=O)c2ccc(NC(=O)N3CCCCc4ccccc43)cc2)cc1	·	0%[46.1 µM]	·	·
Fc1ccc(NC(=S)Nc2nccs2)cc1	·	·	75*	50*
Fc1ccc(Nc2nc(-c3ccncc3)nc3ccccc23)cc1F	7.1µM*	6%[46.1 µM]	6	-3
O=C(CSc1ccccn1)N1CCc2ccccc21	?	?	116*	40*
O=C(Nc1nc(-c2ccc(F)cc2)cs1)c1cnccn1	8%	2%	-11	2
Cc1ccc(NC(=O)NC2=N/C(=C(/C#N)C(=O)N3CCCC3)c3ccccc32)cc1	?	13%	58	20*
Cc1ccc(S(=O)(=O)Oc2ccc3c(c2)O/C(=C\c2cccnc2)C3=O)cc1	?	0%	-7	-5
CC(C)(CNC(=O)c1sc2cc(Cl)ccc2c1Cl)N1CCOCC1	13%	-24%	·	·
O=c1[nH]c(N2CCOCC2)nc2c1CCCC2	9%	14%	14	-2
CCCc1sc(N/N=C/c2ccccn2)nc1-c1ccc(F)cc1	?	?	52*	25*
COc1cc(N/N=C/c2ccc(N(C)C)cc2)ncn1	·	·	97*	45*
CN1CCN2c3ccccc3Cc3ccccc3C2C1 (stereo not drawn)	5.6µM*	?	0	5
